Experimental data reported in the supplement of paper PMC10849652.
Targets with a hit are over-represented here; the source holds about 7,900 in all. About 0.6% of all pairs of compound and target were hits.

What was measured:
Assay in all cases: log2 fold change, soluble protein after heating vs DMSO (PISA); higher = thermal stabilisation; K562 cells, 10 uM, 30 min; active = over 0.2 and 3.5 SD of the protein, either way, in both replicates (recomputed)
[1] = compound: C1=CC=C(C=C1)[C@H](COC2=CC3=C(C=C2)NC(=O)N3)NC(=O)C4=CC=CN(C4=O)CC5=CC(=C(C=C5)F)F
In short: (§1)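 K562 cells at 2×10^6 cells/mL were exposed to 10 μM compound for 30 min, then aliquots were heated for 3 min across 48°C-58°C, pooled, and extracted in PBS containing 0.5% NP-40 at 4°C. The supernatant after 21,000xg for 90 min was taken as soluble protein and measured by TMTpro 16plex LC-MS/MS with channel sums equalised. Thermal stability is reported relative to control samples, with values from duplicates. Fold changes are given on a log2 scale.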

[2] = compound: CC1=C(SC2=C1C(=N[C@H](C3=NN=C(N32)C)CC(=O)N)C4=CC=C(C=C4)Cl)C
In short: as §1

[3] = compound: CC1=C2C(=CC=C1)N=C(N(C2=O)C3=CC=CC=C3C)CN4C=NC5=C(N=CN=C54)N
In short: as §1

[4] = compound: Cc1sc2c(c1C)C(c1ccc(Cl)cc1)=N[C@@H](CC(=O)OC(C)(C)C)c1nnc(C)n1-2
In short: as §1

[5] = compound: c1ccc([C@@H]2C[C@H]2NC2CCNCC2)cc1
In short: as §1

Chain of UniProt Q8IVT5 (Q8IVT5 whole entry, looked up): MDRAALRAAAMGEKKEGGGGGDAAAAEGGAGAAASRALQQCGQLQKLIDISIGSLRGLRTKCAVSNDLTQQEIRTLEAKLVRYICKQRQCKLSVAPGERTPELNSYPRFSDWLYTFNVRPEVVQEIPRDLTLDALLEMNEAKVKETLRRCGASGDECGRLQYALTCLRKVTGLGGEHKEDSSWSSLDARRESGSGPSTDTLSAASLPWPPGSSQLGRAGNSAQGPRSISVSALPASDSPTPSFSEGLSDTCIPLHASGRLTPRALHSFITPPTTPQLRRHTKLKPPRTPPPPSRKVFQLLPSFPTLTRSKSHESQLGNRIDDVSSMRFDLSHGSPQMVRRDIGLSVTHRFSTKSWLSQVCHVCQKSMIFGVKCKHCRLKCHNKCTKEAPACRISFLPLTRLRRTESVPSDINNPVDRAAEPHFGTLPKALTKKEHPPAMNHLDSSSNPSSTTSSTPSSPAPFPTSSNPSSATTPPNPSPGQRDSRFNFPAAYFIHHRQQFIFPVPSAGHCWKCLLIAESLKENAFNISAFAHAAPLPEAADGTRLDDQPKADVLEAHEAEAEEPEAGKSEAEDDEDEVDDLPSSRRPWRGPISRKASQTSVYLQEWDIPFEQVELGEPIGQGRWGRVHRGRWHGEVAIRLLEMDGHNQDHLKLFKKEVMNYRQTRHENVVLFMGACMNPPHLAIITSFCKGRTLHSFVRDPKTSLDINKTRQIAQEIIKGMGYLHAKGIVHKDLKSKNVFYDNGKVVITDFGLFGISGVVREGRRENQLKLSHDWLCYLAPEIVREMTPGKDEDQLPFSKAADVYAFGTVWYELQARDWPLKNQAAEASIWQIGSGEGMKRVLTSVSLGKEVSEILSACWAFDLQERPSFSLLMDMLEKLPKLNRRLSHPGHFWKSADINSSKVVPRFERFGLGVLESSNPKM
Chain of UniProt Q16539 (Q16539 whole entry, looked up): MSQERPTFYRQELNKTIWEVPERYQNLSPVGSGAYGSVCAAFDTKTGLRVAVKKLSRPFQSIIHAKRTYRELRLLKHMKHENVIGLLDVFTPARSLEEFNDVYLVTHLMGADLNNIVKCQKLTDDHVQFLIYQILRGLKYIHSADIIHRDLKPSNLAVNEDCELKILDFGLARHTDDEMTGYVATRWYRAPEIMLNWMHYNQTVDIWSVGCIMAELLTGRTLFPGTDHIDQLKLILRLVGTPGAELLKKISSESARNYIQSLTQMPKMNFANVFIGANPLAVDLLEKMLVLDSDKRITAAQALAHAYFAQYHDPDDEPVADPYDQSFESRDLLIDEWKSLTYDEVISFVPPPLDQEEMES
Chain of UniProt P20700 (P20700 whole entry, looked up): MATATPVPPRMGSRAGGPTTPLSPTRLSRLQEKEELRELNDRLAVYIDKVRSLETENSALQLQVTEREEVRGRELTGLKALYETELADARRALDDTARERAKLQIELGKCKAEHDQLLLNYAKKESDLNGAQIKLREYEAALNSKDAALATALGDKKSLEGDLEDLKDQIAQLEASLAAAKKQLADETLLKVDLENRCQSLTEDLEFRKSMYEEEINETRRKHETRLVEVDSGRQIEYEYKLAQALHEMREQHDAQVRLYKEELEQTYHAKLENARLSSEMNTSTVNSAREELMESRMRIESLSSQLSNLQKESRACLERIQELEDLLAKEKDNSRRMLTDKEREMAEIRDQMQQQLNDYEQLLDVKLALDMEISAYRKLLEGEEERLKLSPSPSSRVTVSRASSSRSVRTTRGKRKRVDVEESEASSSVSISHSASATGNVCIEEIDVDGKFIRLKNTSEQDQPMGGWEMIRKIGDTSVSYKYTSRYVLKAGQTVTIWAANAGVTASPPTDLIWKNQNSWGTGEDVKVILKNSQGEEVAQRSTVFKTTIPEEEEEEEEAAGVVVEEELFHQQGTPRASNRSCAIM
Chain of UniProt P14174 (P14174 whole entry, looked up): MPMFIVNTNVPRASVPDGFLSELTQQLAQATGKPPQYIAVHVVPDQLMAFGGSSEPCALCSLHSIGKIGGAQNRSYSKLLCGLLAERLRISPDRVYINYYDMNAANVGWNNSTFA
Chain of UniProt Q14739 (Q14739 whole entry, looked up): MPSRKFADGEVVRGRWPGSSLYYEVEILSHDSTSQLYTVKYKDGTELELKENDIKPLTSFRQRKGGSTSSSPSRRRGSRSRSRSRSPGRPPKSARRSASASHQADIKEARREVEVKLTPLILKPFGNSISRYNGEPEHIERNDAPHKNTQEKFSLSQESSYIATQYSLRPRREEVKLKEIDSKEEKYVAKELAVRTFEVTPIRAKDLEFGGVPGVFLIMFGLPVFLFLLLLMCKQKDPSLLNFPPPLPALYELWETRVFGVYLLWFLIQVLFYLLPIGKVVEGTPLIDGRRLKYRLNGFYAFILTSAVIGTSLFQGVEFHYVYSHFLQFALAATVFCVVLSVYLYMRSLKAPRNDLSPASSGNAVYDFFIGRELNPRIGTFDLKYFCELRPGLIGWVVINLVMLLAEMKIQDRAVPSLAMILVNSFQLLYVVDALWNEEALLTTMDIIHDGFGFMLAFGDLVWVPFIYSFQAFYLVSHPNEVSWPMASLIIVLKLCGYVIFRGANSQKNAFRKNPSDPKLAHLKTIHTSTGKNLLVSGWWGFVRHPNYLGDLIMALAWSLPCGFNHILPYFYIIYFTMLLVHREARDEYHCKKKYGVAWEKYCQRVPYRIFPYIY
Chain of UniProt Q6P1A2 (Q6P1A2 whole entry, looked up): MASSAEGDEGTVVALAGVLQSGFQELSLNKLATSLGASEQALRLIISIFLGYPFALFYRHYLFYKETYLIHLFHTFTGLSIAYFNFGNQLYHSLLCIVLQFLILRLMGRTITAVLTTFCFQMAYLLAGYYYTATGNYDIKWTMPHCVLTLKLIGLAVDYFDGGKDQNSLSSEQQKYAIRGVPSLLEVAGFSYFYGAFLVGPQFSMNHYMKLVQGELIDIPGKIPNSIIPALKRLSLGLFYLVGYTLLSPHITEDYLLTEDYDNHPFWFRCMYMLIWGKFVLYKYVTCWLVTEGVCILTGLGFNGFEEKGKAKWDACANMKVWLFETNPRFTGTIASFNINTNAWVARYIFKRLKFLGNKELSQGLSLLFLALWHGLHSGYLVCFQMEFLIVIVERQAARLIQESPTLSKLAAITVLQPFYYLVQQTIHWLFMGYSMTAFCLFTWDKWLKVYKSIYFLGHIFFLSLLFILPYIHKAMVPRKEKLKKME
Chain of UniProt Q9H3U5 (Q9H3U5 whole entry, looked up): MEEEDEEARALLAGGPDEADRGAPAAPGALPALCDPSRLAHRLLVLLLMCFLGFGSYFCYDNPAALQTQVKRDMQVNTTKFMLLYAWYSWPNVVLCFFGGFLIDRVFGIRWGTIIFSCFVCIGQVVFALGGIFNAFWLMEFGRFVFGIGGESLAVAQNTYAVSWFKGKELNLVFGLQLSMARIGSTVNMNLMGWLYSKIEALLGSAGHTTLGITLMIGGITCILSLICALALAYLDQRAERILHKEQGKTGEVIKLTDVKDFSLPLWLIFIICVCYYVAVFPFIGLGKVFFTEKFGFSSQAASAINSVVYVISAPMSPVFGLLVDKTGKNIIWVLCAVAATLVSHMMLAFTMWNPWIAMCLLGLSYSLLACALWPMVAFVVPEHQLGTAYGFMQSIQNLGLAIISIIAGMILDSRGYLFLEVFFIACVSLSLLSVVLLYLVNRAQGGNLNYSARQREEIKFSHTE
Chain of UniProt P36507 (P36507 whole entry, looked up): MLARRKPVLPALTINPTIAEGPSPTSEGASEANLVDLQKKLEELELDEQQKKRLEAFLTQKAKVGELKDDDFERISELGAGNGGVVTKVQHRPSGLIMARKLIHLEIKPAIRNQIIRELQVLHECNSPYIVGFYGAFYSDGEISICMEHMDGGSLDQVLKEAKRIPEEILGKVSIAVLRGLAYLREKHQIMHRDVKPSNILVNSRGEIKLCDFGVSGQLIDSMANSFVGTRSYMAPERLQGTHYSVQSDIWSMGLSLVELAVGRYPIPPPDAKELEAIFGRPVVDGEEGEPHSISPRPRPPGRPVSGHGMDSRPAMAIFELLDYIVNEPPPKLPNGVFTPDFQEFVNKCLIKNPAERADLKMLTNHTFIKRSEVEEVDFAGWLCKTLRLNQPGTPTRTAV
Chain of UniProt Q9NQ29 (Q9NQ29 whole entry, looked up): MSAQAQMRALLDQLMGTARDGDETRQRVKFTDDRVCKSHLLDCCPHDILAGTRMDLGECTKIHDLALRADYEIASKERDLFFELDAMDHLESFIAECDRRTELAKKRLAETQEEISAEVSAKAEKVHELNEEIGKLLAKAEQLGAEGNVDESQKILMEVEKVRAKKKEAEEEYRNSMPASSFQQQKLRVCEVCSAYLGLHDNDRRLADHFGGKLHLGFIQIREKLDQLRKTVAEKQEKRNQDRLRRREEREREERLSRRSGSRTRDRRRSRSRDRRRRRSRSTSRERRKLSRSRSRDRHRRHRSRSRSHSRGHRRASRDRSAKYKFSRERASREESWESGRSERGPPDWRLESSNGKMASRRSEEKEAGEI

Row | Target | log2 fold change [1] | log2 fold change [2] | log2 fold change [3] | log2 fold change [4] | log2 fold change [5]
1 | LIMD1 (UniProt Q9UGP4) | 0.006 (inactive) | 0.004 (inactive) | -0.014 (inactive) | -0.005 (inactive) | 0.028 (inactive)
2 | LARP4 isoform 4 (UniProt Q71RC2) | 0.069 (inactive) | -0.071 (inactive) | 0 (inactive) | 0.093 (inactive) | 0.036 (inactive)
3 | MAPKAPK2 (UniProt P49137) | -0.047 (inactive) | 0.064 (inactive) | 0.012 (inactive) | 0.013 (inactive) | -0.056 (inactive)
4 | MED16 (UniProt Q9Y2X0) | -0.048 (inactive) | 0.012 (inactive) | 0.043 (inactive) | 0.093 (inactive) | 0.019 (inactive)
5 | MED7 (UniProt O43513) | -0.049 (inactive) | 0.029 (inactive) | 0.017 (inactive) | 0.016 (inactive) | 0.076 (inactive)
6 | LDLRAP1 (UniProt Q5SW96) | 0.055 (inactive) |  |  |  | 
7 | LTO1 (UniProt Q8WV07) | 0.054 (inactive) | -0.02 (inactive) | 0.142 (inactive) | -0.062 (inactive) | 0.03 (inactive)
8 | KMT2C isoform 3 (UniProt Q8NEZ4) | 0.032 (inactive) | 0.04 (inactive) | 0.017 (inactive) | -0.076 (inactive) | -0.001 (inactive)
9 | KIF21A isoform 4 (UniProt Q7Z4S6) | -0.003 (inactive) | -0.024 (inactive) | 0.061 (inactive) | -0.077 (inactive) | 0.014 (inactive)
10 | ILF3 (UniProt Q12906) | 0.06 (inactive) |  |  |  | 
11 | MED22 (UniProt Q15528) | 0.013 (inactive) | 0.065 (inactive) | 0.013 (inactive) | 0.195 (inactive) | 0 (inactive)
12 | INPP1 (UniProt P49441) | -0.017 (inactive) | -0.002 (inactive) | 0.125 (inactive) | -0.002 (inactive) | 0.01 (inactive)
13 | KPNA6 (UniProt O60684) | -0.017 (inactive) | -0.046 (inactive) | 0.093 (inactive) | 0.105 (inactive) | 0.07 (inactive)
14 | LARP4B (UniProt Q92615) | -0.003 (inactive) | -0.013 (inactive) | 0 (inactive) | 0.081 (inactive) | -0.014 (inactive)
15 | MAP2K2 (UniProt P36507) | 0.034 (inactive) | 0.065 (inactive) | 0.073 (inactive) | -0.027 (inactive) | -0.067 (inactive)
16 | LMNB1 (UniProt P20700) | 0.08 (inactive) | -0.005 (inactive) | -0.009 (inactive) | -0.018 (inactive) | 0.042 (inactive)
17 | MAPK8 isoform 3 (UniProt P45983) | -0.007 (inactive) | 0.151 (inactive) | 0.072 (inactive) | 0.061 (inactive) | -0.055 (inactive)
18 | MAPK9 (UniProt P45984) | 0.015 (inactive) | 0.015 (inactive) | 0.039 (inactive) | -0.042 (inactive) | 0.004 (inactive)
19 | IGF2BP2 (UniProt Q9Y6M1) | 0.122 (inactive) | -0.271 (inactive) | -0.038 (inactive) | 0.25 (inactive) | 0.019 (inactive)
20 | MARCHF3 (UniProt Q86UD3) | -0.096 (inactive) |  |  |  | 
21 | MICOS13 (UniProt Q5XKP0) | -0.018 (inactive) | 0.07 (inactive) | -0.032 (inactive) | 0 (inactive) | 0.003 (inactive)
22 | MAPK14 (UniProt Q16539) | -0.01 (inactive) | 0.153 (inactive) | 0.061 (inactive) | -0.03 (inactive) | -0.089 (inactive)
23 | MDC1 (UniProt Q14676) | -0.005 (inactive) | -0.045 (inactive) | -0.092 (inactive) | 0.068 (inactive) | 0.04 (inactive)
24 | MFN1 (UniProt Q8IWA4) | 0.058 (inactive) | 0.042 (inactive) | 0.05 (inactive) | 0.07 (inactive) | -0.01 (inactive)
25 | MIEF1 (UniProt L0R8F8) | 0.072 (inactive) | 0.026 (inactive) | 0.039 (inactive) | -0.092 (inactive) | 0.007 (inactive)
26 | MFSD1 isoform 6 (UniProt Q9H3U5) | 0.001 (inactive) | 0.045 (inactive) | 0.043 (inactive) | -0.029 (inactive) | 0.039 (inactive)
27 | LBR (UniProt Q14739) | -0.105 (inactive) | 0.051 (inactive) | 0.011 (inactive) | -0.054 (inactive) | -0.005 (inactive)
28 | MIER1 isoform 12 (UniProt Q8N108) | -0.012 (inactive) | 0.073 (inactive) | 0.059 (inactive) | 0.016 (inactive) | 0.02 (inactive)

Row | Target | log2 fold change [1] | log2 fold change [2] | log2 fold change [3] | log2 fold change [4] | log2 fold change [5]
29 | MAP2K3 isoform 3 (UniProt P46734) | -0.091 (inactive) | -0.051 (inactive) | 0.05 (inactive) | 0.026 (inactive) | 0.016 (inactive)
30 | LUC7L (UniProt Q9NQ29) | 0.011 (inactive) | -0.015 (inactive) | -0.011 (inactive) | 0 (inactive) | 0.027 (inactive)
31 | KIF11 (UniProt P52732) | -0.044 (inactive) | -0.011 (inactive) | 0.074 (inactive) | 0.092 (inactive) | -0.027 (inactive)
32 | MFSD8 (UniProt Q8NHS3) | -0.134 (inactive) | -0.033 (inactive) | 0.074 (inactive) | -0.289 (inactive) | 0.119 (inactive)
33 | KPNA1 (UniProt P52294) | -0.03 (inactive) | -0.049 (inactive) | 0.079 (inactive) | -0.003 (inactive) | -0.001 (inactive)
34 | MGST3 (UniProt O14880) | 0.046 (inactive) | 0.032 (inactive) | 0.005 (inactive) | 0.006 (inactive) | 0.054 (inactive)
35 | MAGEC2 (UniProt Q9UBF1) | 0.043 (inactive) | -0.069 (inactive) | 0.005 (inactive) | 0.009 (inactive) | 0.054 (inactive)
36 | MDN1 (UniProt Q9NU22) | -0.08 (inactive) | 0.041 (inactive) | 0.059 (inactive) | -0.054 (inactive) | -0.049 (inactive)
37 | IRF2BPL (UniProt Q9H1B7) | -0.051 (inactive) | 0.027 (inactive) | 0.001 (inactive) | -0.067 (inactive) | -0.043 (inactive)
38 | KSR1 (UniProt Q8IVT5) | -0.044 (inactive) | 0.033 (inactive) | 0.137 (inactive) | 0.044 (inactive) | 0.018 (inactive)
39 | MIF (UniProt P14174) | -0.101 (inactive) | 0.016 (inactive) | 0.015 (inactive) | -0.083 (inactive) | 0.004 (inactive)
40 | IRF3 (UniProt Q14653) | -0.049 (inactive) | 0.123 (inactive) | 0.015 (inactive) | -0.007 (inactive) | -0.01 (inactive)
41 | LPGAT1 (UniProt Q92604) | -0.068 (inactive) | -0.136 (inactive) | -0.02 (inactive) | 0.086 (inactive) | 0.074 (inactive)
42 | LPCAT3 (UniProt Q6P1A2) | 0.019 (inactive) | 0.071 (inactive) | -0.011 (inactive) | -0.093 (inactive) | -0.052 (inactive)
43 | LIAS (UniProt O43766) | 0.001 (inactive) | -0.042 (inactive) | 0.008 (inactive) | 0.049 (inactive) | 0.05 (inactive)
44 | LMF2 (UniProt Q9BU23) | -0.001 (inactive) | -0.013 (inactive) | 0.097 (inactive) | -0.012 (inactive) | -0.053 (inactive)
45 | ILVBL (UniProt A1L0T0) | -0.016 (inactive) | 0.371 (active) | 0.075 (inactive) | -0.067 (inactive) | -0.127 (inactive)
46 | KDELR2 (UniProt P33947) | -0.038 (inactive) | -0.015 (inactive) | 0.076 (inactive) | -0.137 (inactive) | 0.115 (inactive)
47 | KIF1B isoform 4 (UniProt O60333) | -0.035 (inactive) | 0.027 (inactive) | 0.042 (inactive) | -0.025 (inactive) | -0.048 (inactive)
48 | MAIP1 (UniProt Q8WWC4) | 0.012 (inactive) | 0.075 (inactive) | 0.028 (inactive) | -0.026 (inactive) | 0.002 (inactive)
49 | IGFBP4 (UniProt P22692) | -0.019 (inactive) | -0.046 (inactive) | 0.087 (inactive) | -0.103 (inactive) | 0.148 (inactive)
50 | KEAP1 (UniProt Q14145) | 0.015 (inactive) | -0.001 (inactive) | 0.007 (inactive) | 0.021 (inactive) | 0.001 (inactive)
51 | MAP4 (UniProt E7EVA0) | -0.009 (inactive) | -0.15 (inactive) | -0.095 (inactive) | 0.096 (inactive) | 0.005 (inactive)
52 | KHDRBS1 (UniProt Q07666) | -0.038 (inactive) | -0.018 (inactive) | -0.025 (inactive) | 0.055 (inactive) | -0.021 (inactive)
53 | ITM2B (UniProt Q9Y287) | 0.013 (inactive) | -0.068 (inactive) | 0.061 (inactive) | -0.028 (inactive) | -0.112 (inactive)
54 | IPO9 (UniProt Q96P70) | 0.018 (inactive) | 0.063 (inactive) | 0.014 (inactive) | -0.01 (inactive) | 0.079 (inactive)
55 | MARCKS (UniProt P29966) | 0 (inactive) | -0.046 (inactive) | -0.066 (inactive) | -0.065 (inactive) | 0.031 (inactive)
